Reference: PubChem BioAssay (NCI)
This is part of a sample that, as a whole, favours compounds with a hit. Of some 79,000 tested, about 15% had one in any assay. A number with no mark means an inactive call. The source made the active and inactive calls. Rule as the data show it: active = growth inhibition above about 70%; inactive = the rest.

Test: NCI Yeast Anticancer Drug Screen. Data for the cln2 rad14 strain (AID 165);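 also: 0% = growth equal to vehicle treated cultures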
Conditions: S. cerevisiae cln2 rad14 strain, at 50.0 µM, stronger effect = higher value
Procedure, shortened: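 The screen exposed genetically defined yeast (cln2 rad14) to test compounds and scored growth inhibition relative to vehicle-treated controls.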

Row | Compound | growth inhibition
1 | O=C1C(CN2CCCCC2)CCC1CN1CCCCC1 (stereo not given) | 9.95%
2 | CC1CC[N-]CC1.CC1CC[N-]CC1.[Cl][Pt+2][Cl] | -34%
3 | COc1cc2c(c(OC)c1OC)-c1ccc(OC)c(=O)cc1C(NC(=O)CCCCCNc1ccc(N=[N+]=[N-])cc1[N+](=O)[O-])CC2 (stereo not given) | 36%
4 | C(=N\NC1=NCCCN1)/c1ccc2ccccc2c1 | -28.4%
5 | C[n+]1c(/C=C\c2ccc(O)cc2)cc(C(N)=O)c2ccccc21 | 2.6%
6 | Cc1ncc(CN2CSC(CCO)C2C)c(N)n1 (stereo not given) | 16.8%
7 | Nc1cc(Cl)c(N)c(Cl)c1 | 14.1%
8 | N#Cc1cccc(-c2ccc(-c3ccccc3)o2)c1 | -7.25%
9 | CC1CN=C(N(C(=O)Nc2ccc(Cl)c(Cl)c2)c2ccccc2)S1 (stereo not given) | 23.8%
10 | OCC1CC1c1ccccc1 (stereo not given) | 10.5%
11 | CCN(CC)C1=C(C)S(=O)(=O)C1c1ccc(C)cc1 (stereo not given) | 5.6%
12 | CN(C)c1ccc(C=Nc2cc(Cl)ccc2O)cc1 | -2.9%
13 | Oc1ccc(C=NCCN=Cc2ccc(O)cc2)cc1 | -24.2%
14 | CCCOC(=O)c1ccnc(C(=O)OCCC)c1 | -16.2%
15 | CCn1c2ccc(C=O)cc2c2cc([N+](=O)[O-])ccc21 | -0.05%
16 | c1ccc(C(N=NC(c2ccccc2)c2ccccc2)c2ccccc2)cc1 | -18.3%
17 | CC1(C)C(=O)/C=C\C(=O)C(C)(C)C(=O)/C=C\C(=O)C(C)(C)C2=CC=C(O2)C(C)(C)C(=O)/C=C\C1=O | 20.9%
18 | CNC1C(=O)C(C)C(O)(C(CC(C)C(O)/C=C/C=C/CNC(=O)C(C)(C)C(O)\C(C)=C/C=C\C=C\Cc2cnc(C)o2)OC)C12C(=O)OC2COC (stereo not given) (tested in a mixture with another compound) | 2.95%
19 | C=CCNC(=O)C(=O)NCC=C | -24.6%
20 | O=C(Nc1ccccc1Cl)Nc1ccccc1Br | 12.2%

Row | Compound | growth inhibition
21 | CS(=O)(=O)Oc1ncc(Cl)cc1Cl | 14.5%
22 | O=[N+]([O-])c1ccc(OCCCCCBr)c(Cl)c1 | -26.7%
23 | COc1ccc(N/N=C2\CCOc3ccc(C)cc3C2=O)cc1 | 14.6%
24 | Cc1ccc(S(=O)(=O)Oc2nc3nc4ccccc4nc3nc2OS(=O)(=O)c2ccc(C)cc2)cc1 | -10.5%
25 | COc1ccn(C2OCCC(OC(C)=O)C2O)c(=O)n1 (stereo not given) | -22.9%
26 | Cc1ccc(O)c(O)c1 | -8.9%
27 | CCc1ccc2[nH]nc(CCC(=O)O)c(=O)c2c1 | -12.4%
28 | O=C1Nc2ccccc2C2=C3CCCCC3=NNC12 (stereo not given) | 68.2%
29 | O=Cc1cccc(OC(=O)Nc2ccccc2)c1 | -17.5%
30 | CCCN=C(C(C)=O)N(C)C | 6.55%
31 | CC1SC2(C(=O)Nc3ccccc32)N(c2ccc(Cl)cc2)C1=O (stereo not given) | 23.9%
32 | CC(C)C1CCC(C)(C=O)C1 (stereo not given) | -7.85%
33 | Cc1cc2nc3n(c2cc1C)C(=O)c1cc2ccccc2cc1-3 | 7.7%
34 | CC1=CC(C)(C)NC(=S)N1CCO | 13.4%
35 | Cc1cc2nc3c(=O)[nH]c(=O)nc-3n(CCOC(=O)CCC(=O)O)c2cc1C | 0.2%
36 | O=c1c(Cl)cc(Cl)cn1S(=O)(=O)c1ccc([N+](=O)[O-])cc1 | 98.7% (active)
37 | COC(=O)C(=O)C1(C)CCc2c(ccc3ccc(OC)cc23)C1=O (stereo not given) | -31.9%
38 | COc1ccc(C(=O)/C=C/c2ccncc2)cc1OC | 5.55%
39 | CC(C)CCCC(C)C1CCC2C3CCC4CC(O)C5(CC4(C)C3CCC12C)SCCS5 (stereo not given) | 18.4%
40 | O=C(Oc1ccn(C2OC(CO)C(O)C2O)c(=O)c1)C12CC3CC(CC(C3)C1)C2 (stereo not given) | 25.4%
